The values below come from PubChem BioAssay (NCATS).

Inconclusive results are not listed. Values without a mark were called inactive. Calls come from the whole dose curve; as a rule, active = well fitted curve in either direction with a large enough effect (not every such curve was filed as active); inconclusive = small, poorly fitted or top-dose-only effect, or another doubt; inactive = flat fitted curve, though single readings scatter.
% is set by controls: 0 for no effect and ±100 for the full control effect.

The nature of one assay: AP1 Signaling Pathway (AID 357).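 Note: ME-180 reporter cells stimulated with EGF at its EC50 level.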 Particulars: ME-180 (cervical carcinoma) AP-1-bla reporter, EGF-induced, beta-lactamase ratio, 5 h; at 17.2 µM (top of the series) unless noted. A digest of the protocol:
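Read-out was the 460nm/530nm emission ratio (excitation 405nm) after CCF4 loading for 2.5 hours at room temperature. Cells carried an AP-1-driven beta-lactamase reporter, were stimulated with EC50 EGF plus compound for 5 hours, and AC50 values came from titrations.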
Regarding `Cc1ccc(CC2CC(=O)N(c3ccc4c(c3)OCCO4)C2=O)cc1` (stereo not given), the activity change, negative = inhibition is -5.59%.
As for `Cn1ncc2nnn(-c3ccccc3)c(=O)c21`, the activity change, negative = inhibition was 3.86%.
The same measure, in the same setting: the figure for `CCOC(=O)COc1nc(N(C)C)nc(N(C)C)n1` is 5.84%; for `O=C(COc1ccc(F)cc1)OCCN1CCOCC1` it is -4.17%; for `COCCNc1oc(-c2ccc(F)cc2)nc1C#N` it is -13.6%.
Same read-out and setting: to `COc1ccccc1C1/C(=C(/O)c2cnn(-c3ccccc3)c2C)C(=O)C(=O)N1CCN(C)C` (stereo not given) belongs -7.05%; to `COc1cc(C)nc(Oc2ccc(=O)n(C)n2)n1`, 8.82%.
As to `O=C(C1=C(O)C(=O)N(CCCN2CCOCC2)C1c1ccccn1)c1cc2ccccc2o1` (stereo not given), the activity change, negative = inhibition is 0.283%.
On the same count and under the same terms, the figure for `CCOCCN(C(=O)COC)c1cccc(OC)c1` is 20.2%; for `COc1ccc(C=NCCC2(O)CC(C)N(C)CC2C)cc1` (stereo not given) it is -0.876%; for `CCN(CC)CCN1C(=O)C(=O)/C(=C(/O)c2ccc(C)cc2)C1c1cccnc1` (stereo not given) it is 4.64%.
Regarding `COc1cc(C)nc(Oc2ccc(=O)[nH]n2)n1`, the activity change, negative = inhibition is 16.4%.
Still for that read-out and setting: the figure for `CC1(C)CC(=O)C2=C(C1)N(Cc1ccco1)C(=O)C2(NC(=O)c1cccnc1)C(F)(F)F` (stereo not given) is -3.2%; for `CC(=O)[C@H]1[C@@H]2C(=O)N(c3cccc(Cl)c3)C(=O)[C@@H]2[C@H]2c3ccccc3C=CN21` it is -11%; for `CCOc1ccc(C2/C(=C(/O)c3ccc(F)cc3)C(=O)C(=O)N2CCCN(C)C)cc1` (stereo not given) it is 10.1%.
On the same count and under the same terms, to `CC1=C(C(=O)Nc2ccccc2)C(c2ccncc2)C(C#N)=C(SCC(=O)NC(C)C)N1` (stereo not given) belongs -5.76%.
Still for that read-out and setting: the figure for `COC(=O)C1=C(C)N=C2SC(C)C(=O)N2C1/C=C/c1ccccc1OC` (stereo not given) is 2.3%; for `CCOC(=O)Cn1nc(C)c2ccccc2c1=O` it is 5.31%.
For `CSc1nc2sc3c(c2c2nnnn12)CC(C)(C)OC3`, the activity change, negative = inhibition was -8.22%.
The same measure, in the same setting: the figure for `O=C1NCC(COCC2CC=CCC2)O1` (stereo not given) is 9.6%; for `C=CCn1cnc2c(c1=O)c1nc3ccccc3nc1n2-c1ccc(Cl)cc1` it is 8.09%.
On the same count and under the same terms, to `Cc1nc(-c2coc3cc(OCC(=O)O)ccc3c2=O)cs1` belongs 7.54%.
Same read-out and setting: the figure for `COc1ccc(C2C(C#N)=C(N)Oc3cc(C)n(CCN4CCOCC4)c(=O)c32)cc1OC` (stereo not given) is 0.457%.
For the molecule `Cc1ccc(N(CC(=O)O)C2SC(=O)NC2=O)cc1` (stereo not given), the activity change, negative = inhibition was 12.3%.
The same measure, in the same setting: to `c1coc(-c2nnc3sc(-c4cccs4)nn23)c1` belongs -11.6%.
Still for that read-out and setting: to `Cc1cccc(NC(=O)c2cc(N3CCOCC3)nc3ccccc23)c1` belongs -7.76%.
The same measure, in the same setting: the figure for `CC(=O)OCC(=O)[C@@]1(O)CC[C@H]2[C@@H]3CCC4=CC(=O)C=C[C@]4(C)[C@@]3(Cl)[C@@H](Cl)C[C@@]21C` is 11.8%.
In the case of `COc1ccc(/C(O)=C2/C(=O)C(=O)N(CCCN(C)C)C2c2ccco2)cc1Cl` (stereo not given), the activity change, negative = inhibition was 9.29%.
On the same count and under the same terms, the figure for `O=C(NCCC1=CCCCC1)c1ccc(=O)oc1` is -16%; for `C=CCn1c(SCC(=O)NC23CC4CC(CC(C4)C2)C3)nc(O)cc1=O` it is 8.04%; for `COC(=O)C(C)Sc1nc2c(c(=O)n(C)c(=O)n2C)n1CCC(C)C` (stereo not given) it is -4.73%.
Still for that read-out and setting: the figure for `Cc1cccc(OCC(=O)N2CCC(N3CCOCC3)CC2)c1` is -0.218%; for `CCOC(=O)c1c(C(C#N)C#N)cc(C)nc1C` it is 9.21%.
On the same count and under the same terms, the figure for `CN1C(=O)CC(N2CCN(c3ccc(Cl)c(Cl)c3)CC2)C1=O` (stereo not given) is 17.6%; for `N#CC1=C(N)N2C(=C(C#N)C1c1ccccc1)Sc1ccccc12` (stereo not given) it is 17.5%; for `O=C(CN1C(=O)c2ccccc2C1=O)NCc1ccccn1` it is -3.27%.
Consider `Cc1ccc(C2C(C(=O)c3cc4ccccc4o3)=C(O)C(=O)N2CCN(C)C)o1` (stereo not given), for which the activity change, negative = inhibition is -1.56%.
Take `CCOC(=O)C(C)Oc1ccc2c(C)cc(=O)oc2c1C(C)=O` (stereo not given): the activity change, negative = inhibition was 3.53%.
On the same count and under the same terms, the figure for `O=C(CN1C(=O)c2ccccc2S1(=O)=O)c1ccccc1` is 9.24%.
Same read-out and setting: the figure for `CC1(C)Cc2[nH]c(=O)c(C#N)cc2CS1` is 19.5%.

A further assay is described as follows: NFAT Signaling Pathway (AID 444).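 Note: carbachol stimulus at about its EC50 of 1 µM final.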 Particulars: Jurkat NFAT-bla M1, carbachol, beta-lactamase ratio, 5 h; at 17.2 µM (top of the series) unless noted. A digest of the protocol:
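Jurkat cells with NFAT-driven β-lactamase reporter and co-expressed M1 receptor, stimulated with carbachol (final 1 uM, ~EC50), compound titration, 5 h at 37 °C. CCF4 loaded 1 h at RT; 460/530 nm ratio gave %activity and AC50.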
Regarding `Cc1ccc(CC2CC(=O)N(c3ccc4c(c3)OCCO4)C2=O)cc1` (stereo not given), the activity change, negative = inhibition is 4.5%.
Still for that read-out and setting: the figure for `Cn1ncc2nnn(-c3ccccc3)c(=O)c21` is -4.96%; for `CCOC(=O)COc1nc(N(C)C)nc(N(C)C)n1` it is -1.43%; for `O=C(COc1ccc(F)cc1)OCCN1CCOCC1` it is -0.67%.
As for `COCCNc1oc(-c2ccc(F)cc2)nc1C#N`, the activity change, negative = inhibition was 7.25%.
Same read-out and setting: the figure for `COc1ccccc1C1/C(=C(/O)c2cnn(-c3ccccc3)c2C)C(=O)C(=O)N1CCN(C)C` (stereo not given) is 1.4%; for `COc1cc(C)nc(Oc2ccc(=O)n(C)n2)n1` it is -8.27%; for `O=C(C1=C(O)C(=O)N(CCCN2CCOCC2)C1c1ccccn1)c1cc2ccccc2o1` (stereo not given) it is 1.99%.
On the same count and under the same terms, to `CCOCCN(C(=O)COC)c1cccc(OC)c1` belongs 2.78%; to `COc1ccc(C=NCCC2(O)CC(C)N(C)CC2C)cc1` (stereo not given), 9.42%; to `CCN(CC)CCN1C(=O)C(=O)/C(=C(/O)c2ccc(C)cc2)C1c1cccnc1` (stereo not given), -5.95%.
The same measure, in the same setting: to `COc1cc(C)nc(Oc2ccc(=O)[nH]n2)n1` belongs -26.6%.
In the case of `CC1(C)CC(=O)C2=C(C1)N(Cc1ccco1)C(=O)C2(NC(=O)c1cccnc1)C(F)(F)F` (stereo not given), the activity change, negative = inhibition is -3.77%.
Still for that read-out and setting: to `CC(=O)[C@H]1[C@@H]2C(=O)N(c3cccc(Cl)c3)C(=O)[C@@H]2[C@H]2c3ccccc3C=CN21` belongs -7.09%.
With `CCOc1ccc(C2/C(=C(/O)c3ccc(F)cc3)C(=O)C(=O)N2CCCN(C)C)cc1` (stereo not given), the activity change, negative = inhibition was 5.42%.
On the same count and under the same terms, to `CC1=C(C(=O)Nc2ccccc2)C(c2ccncc2)C(C#N)=C(SCC(=O)NC(C)C)N1` (stereo not given) belongs 1.05%; to `COC(=O)C1=C(C)N=C2SC(C)C(=O)N2C1/C=C/c1ccccc1OC` (stereo not given), -16.8%; to `CCOC(=O)Cn1nc(C)c2ccccc2c1=O`, 3.38%.
On the same count and under the same terms, to `CSc1nc2sc3c(c2c2nnnn12)CC(C)(C)OC3` belongs -19.6%.
Same read-out and setting: the figure for `O=C1NCC(COCC2CC=CCC2)O1` (stereo not given) is 15%; for `C=CCn1cnc2c(c1=O)c1nc3ccccc3nc1n2-c1ccc(Cl)cc1` it is -0.571%.
Turning to `Cc1nc(-c2coc3cc(OCC(=O)O)ccc3c2=O)cs1`, the activity change, negative = inhibition was -2.11%.
The same measure, in the same setting: to `COc1ccc(C2C(C#N)=C(N)Oc3cc(C)n(CCN4CCOCC4)c(=O)c32)cc1OC` (stereo not given) belongs 24.9%; to `Cc1ccc(N(CC(=O)O)C2SC(=O)NC2=O)cc1` (stereo not given), 0.868%; to `c1coc(-c2nnc3sc(-c4cccs4)nn23)c1`, -8.1%.
Consider `Cc1cccc(NC(=O)c2cc(N3CCOCC3)nc3ccccc23)c1`, for which the activity change, negative = inhibition is 28.7%.
Still for that read-out and setting: to `CC(=O)OCC(=O)[C@@]1(O)CC[C@H]2[C@@H]3CCC4=CC(=O)C=C[C@]4(C)[C@@]3(Cl)[C@@H](Cl)C[C@@]21C` belongs -9%; to `COc1ccc(/C(O)=C2/C(=O)C(=O)N(CCCN(C)C)C2c2ccco2)cc1Cl` (stereo not given), -5.99%.
Still for that read-out and setting: to `O=C(NCCC1=CCCCC1)c1ccc(=O)oc1` belongs -4.94%; to `C=CCn1c(SCC(=O)NC23CC4CC(CC(C4)C2)C3)nc(O)cc1=O`, -3.75%.
Still for that read-out and setting: the figure for `COC(=O)C(C)Sc1nc2c(c(=O)n(C)c(=O)n2C)n1CCC(C)C` (stereo not given) is 7.85%; for `Cc1cccc(OCC(=O)N2CCC(N3CCOCC3)CC2)c1` it is 6.61%; for `CCOC(=O)c1c(C(C#N)C#N)cc(C)nc1C` it is -6.15%.
On to `CN1C(=O)CC(N2CCN(c3ccc(Cl)c(Cl)c3)CC2)C1=O` (stereo not given), for which the activity change, negative = inhibition was 16.8%.
`N#CC1=C(N)N2C(=C(C#N)C1c1ccccc1)Sc1ccccc12` (stereo not given): the activity change, negative = inhibition was -26.8%.
The same measure, in the same setting: the figure for `O=C(CN1C(=O)c2ccccc2C1=O)NCc1ccccn1` is 16.6%.
Still for that read-out and setting: to `Cc1ccc(C2C(C(=O)c3cc4ccccc4o3)=C(O)C(=O)N2CCN(C)C)o1` (stereo not given) belongs -18.1%; to `CCOC(=O)C(C)Oc1ccc2c(C)cc(=O)oc2c1C(C)=O` (stereo not given), 2.57%.
Same read-out and setting: the figure for `O=C(CN1C(=O)c2ccccc2S1(=O)=O)c1ccccc1` is -11.7%; for `CC1(C)Cc2[nH]c(=O)c(C#N)cc2CS1` it is -1.45%.
